# Test results from the supplement of paper PMC6555819.
# Legend:
# Assay in all cases: PBM binding z-score (relative to random genomic background probes); higher = stronger binding; sequences stand for … in GC…GCGATTGACAGCGTAGAATGAAGG
# [1] = system: PPARg:RXRa DBDmut IVT, anti-RXR (DBD mutation: RXRa K156A/R161A, NR concentration 270 nM, RXRa partner concentration 90 nM)
# In short: (§1)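 Ligand-free nuclear receptor dimers were bound for 1 h to custom Agilent 4×180K protein-binding microarrays. Detection used antibodies against each partner (one per run). Binding z-scores rest on regression-normalized fluorescence, with random background probes as the reference.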
# [2] = system: PPARg:RXRa IVT, anti-PPARg (NR concentration 270 nM, RXRa partner concentration 90 nM)
# In short: as §1
# [3] = system: PPARg DBDmut:RXRa IVT, anti-PPARg (DBD mutation: PPARg1 K132A/R137A, NR concentration 270 nM, RXRa partner concentration 90 nM)
# In short: as §1
# [4] = system: PPARg DBDmut IVT, anti-PPARg (DBD mutation: PPARg1 K132A/R137A, NR concentration 270 nM)
# In short: as §1
# [5] = system: PPARg homodimer (NR concentration 180 nM)
# In short: as §1
# [6] = system: PXR:RXRa (NR concentration 270 nM, RXRa partner concentration 90 nM)
# In short: as §1
# [7] = system: PXR homodimer (NR concentration 270 nM)
# In short: as §1
# [8] = system: RARa:RXR (NR concentration 270 nM, RXRa partner concentration 90 nM)
# In short: as §1
# [9] = system: RARa homodimer (NR concentration 270 nM)
# In short: as §1
# [10] = system: RARb:RXRa (NR concentration 270 nM, RXRa partner concentration 90 nM)
# In short: as §1
Sequence,PBM binding z-score [1],PBM binding z-score [2],PBM binding z-score [3],PBM binding z-score [4],PBM binding z-score [5],PBM binding z-score [6],PBM binding z-score [7],PBM binding z-score [8],PBM binding z-score [9],PBM binding z-score [10]
TGAATCAGGTTATAAGATCAGGGAACGTTGCAAA,0.57,1.03,1.01,0.775,2.15e-05,-0.146,-0.197,-0.101,0.428,0.25
CCTGCTAGGTCAAGGTCAGCTAATCTACAGTATG,4.9,4.64,0.201,-0.28,2.21,3.45,0.401,3.88,1.15,5.09
ATCGCAAGGTCGTGAGGTGAGTATACAGAAAGGC,-0.158,1.26,0.877,-0.102,0.794,1.78,0.241,2.78,-0.445,2.67
AGAATGAGGTTACAAAAGATCAGGGAAACGCTTG,3.87,3.13,1.47,0.745,0.909,1.23,0.246,1.88,-0.148,1.81
ATCTCTAGGTAACGAGTTCAGTGAAAGAGAGGAC,4.09,3.44,0.909,0.668,0.806,2.31,2.89,0.857,0.668,1.35
AATGCAGGGTCACTAGGCCAGAGTAGGTACGAAT,4.1,5.62,1.45,0.273,2.1,3.26,0.127,4.25,0.109,4.13
GCTAGTTGGTCAGTAAAAGGTCCCACACCGGTCG,0.066,0.0788,-0.0613,-0.438,0.327,-0.35,-0.579,0.0824,0.292,0.845
TCATGTAGGTAAAAGGTGAAAGTCGGTGTGGTAA,5.39,5.6,0.711,0.765,2.48,1.67,0.518,2.72,1.33,1.81
GCTATTAGTTGAAAGGGCAACCCAATGATTCTCG,0.127,0.818,-0.129,0.251,1.44,0.791,0.511,1.27,0.81,2.08
ACTAGCAGGCCAAGGGTTACTCAAGATTAGTCCG,0.518,2.14,-0.596,-0.597,0.215,0.27,-0.411,1.05,-0.361,0.894
ATATGTAGGTTATCGGGTCATTAAGTTTGCGCAT,7.51,7.55,2.77,2.29,2.72,4.08,9.55,3.8,1.51,2.62
AGAATGAGGTTACCAAACATCAGGGAAACGCTTG,4,3.04,1.44,0.505,0.76,0.954,-0.13,1.59,-0.309,1.82
ACTAGCAGGCCAAGGGTCAGTCAAGATTAGTCCG,0.997,2.79,-0.401,-0.926,1.54,1.69,-0.439,2.56,-0.0893,2.85
ATCTATAGGTAAGACTCAGTTCAGTGAAGAACGC,1,0.562,0.789,1.3,0.365,1.49,1.21,0.627,0.874,0.432
TCTAGCAGGCCAGAGGGTCATTCAAGAGGTACGG,0.912,0.374,-1.21,-1.66,0.751,2.2,-0.364,2.79,-0.545,2.17
GGAACGAGGGCAAAATTGATAGCATCTGTCGACG,3.25,2.12,0.369,-0.0358,0.19,0.226,-0.165,0.355,-0.196,1.57
TCATATAGGTAAAAGGTGAATGTCGGTGTGGTAA,5.52,5.08,1.42,1.7,1.98,1.71,0.679,2.97,1.84,1.86
CCTGACAGGTGAAAGGTAACTCAGTCTGGTACGC,2.33,2.82,-0.213,-0.0292,0.546,0.876,-0.396,1.84,0.115,1.3
TGAATGAGGTGATAAGATCAGGGAACGTTGCAAA,1.64,2.01,0.612,0.281,-0.472,-0.0646,-0.0145,0.43,-0.23,0.351
TCATATAGGTGAATGCTAGGTGAAAGTCCGATCT,6.19,5.78,1.9,1.82,1.06,0.532,-0.173,1.33,0.882,1.22
CCTTACGGGTCACTGACAGGTTATGGCATTTGGA,3.42,3.8,0.363,-0.311,3.61,3.77,-0.0581,4.95,1.29,4.04
ATATGTAGGTTATCGGGTTATTCAGTTTGCGCAT,7.05,7.32,2.24,2.13,2.36,1.88,1.38,1.79,2.46,1.11
ATCTCTAGGTAAAGATACTTCAGTGAATGCAAAT,1.8,1.32,1.1,1.13,0.534,0.635,0.252,0.522,0.591,-0.033
